Experiment [1] addresses T1, Ephrin type-A receptor 3 (Homo sapiens) (UniProt P29320).
T1 sequence (whole entry): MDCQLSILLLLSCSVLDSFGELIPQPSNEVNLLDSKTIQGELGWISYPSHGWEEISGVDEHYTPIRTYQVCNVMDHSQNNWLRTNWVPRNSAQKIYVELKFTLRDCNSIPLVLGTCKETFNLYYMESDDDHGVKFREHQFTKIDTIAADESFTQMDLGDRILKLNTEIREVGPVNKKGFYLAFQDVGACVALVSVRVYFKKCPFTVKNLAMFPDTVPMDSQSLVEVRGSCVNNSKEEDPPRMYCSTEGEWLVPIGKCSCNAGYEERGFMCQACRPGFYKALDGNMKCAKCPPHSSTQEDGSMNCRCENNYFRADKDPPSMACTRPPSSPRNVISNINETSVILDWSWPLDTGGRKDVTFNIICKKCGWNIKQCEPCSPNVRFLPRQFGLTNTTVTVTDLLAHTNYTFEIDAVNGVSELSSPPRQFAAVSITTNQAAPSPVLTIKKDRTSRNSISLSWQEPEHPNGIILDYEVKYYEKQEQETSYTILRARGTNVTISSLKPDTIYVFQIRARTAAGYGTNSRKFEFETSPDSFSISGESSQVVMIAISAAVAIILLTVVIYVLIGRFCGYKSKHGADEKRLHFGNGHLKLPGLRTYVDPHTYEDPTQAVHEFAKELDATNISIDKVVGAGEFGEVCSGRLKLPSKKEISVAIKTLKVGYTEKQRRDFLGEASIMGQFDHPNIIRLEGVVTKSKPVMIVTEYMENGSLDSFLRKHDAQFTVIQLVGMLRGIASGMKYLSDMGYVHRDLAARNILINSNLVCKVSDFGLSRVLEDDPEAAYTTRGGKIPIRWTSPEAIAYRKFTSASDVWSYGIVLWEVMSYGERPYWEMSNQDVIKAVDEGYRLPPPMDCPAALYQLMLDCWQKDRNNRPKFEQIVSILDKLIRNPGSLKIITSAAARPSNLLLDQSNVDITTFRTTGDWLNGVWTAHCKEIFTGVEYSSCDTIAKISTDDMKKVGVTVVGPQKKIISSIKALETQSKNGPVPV
To be noted: at 10 µM.

The target in experiment [2] is Ephrin type-A receptor 4 (Homo sapiens) (UniProt P54764). The note with it: at 1 µM.
Chain of Ephrin type-A receptor 4 (Homo sapiens) (P54764 whole entry): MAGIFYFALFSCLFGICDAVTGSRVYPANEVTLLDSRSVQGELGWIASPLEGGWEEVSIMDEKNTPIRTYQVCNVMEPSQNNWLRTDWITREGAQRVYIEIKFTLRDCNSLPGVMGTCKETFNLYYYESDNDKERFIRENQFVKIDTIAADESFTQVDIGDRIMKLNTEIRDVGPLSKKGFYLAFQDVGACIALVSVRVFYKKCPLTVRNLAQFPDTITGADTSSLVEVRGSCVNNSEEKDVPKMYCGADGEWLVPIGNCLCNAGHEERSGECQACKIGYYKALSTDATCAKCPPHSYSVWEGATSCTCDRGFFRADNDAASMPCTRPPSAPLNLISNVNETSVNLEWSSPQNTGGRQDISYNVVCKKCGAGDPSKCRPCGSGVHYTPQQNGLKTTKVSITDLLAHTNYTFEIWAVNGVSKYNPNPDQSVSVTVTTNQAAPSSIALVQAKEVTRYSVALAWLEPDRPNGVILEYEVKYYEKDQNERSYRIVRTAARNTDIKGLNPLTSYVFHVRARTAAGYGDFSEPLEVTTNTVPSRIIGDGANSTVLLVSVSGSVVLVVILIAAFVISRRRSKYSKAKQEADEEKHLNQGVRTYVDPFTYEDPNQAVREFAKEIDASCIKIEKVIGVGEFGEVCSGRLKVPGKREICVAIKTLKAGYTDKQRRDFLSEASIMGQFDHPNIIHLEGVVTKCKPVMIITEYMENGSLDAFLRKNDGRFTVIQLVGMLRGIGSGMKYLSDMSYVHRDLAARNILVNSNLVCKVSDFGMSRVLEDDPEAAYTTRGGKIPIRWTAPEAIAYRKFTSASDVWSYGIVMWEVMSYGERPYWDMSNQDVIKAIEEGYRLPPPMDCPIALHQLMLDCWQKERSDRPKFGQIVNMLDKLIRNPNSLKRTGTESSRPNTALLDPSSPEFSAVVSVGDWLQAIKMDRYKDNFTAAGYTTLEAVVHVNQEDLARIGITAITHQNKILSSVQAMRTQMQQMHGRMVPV
The target is the same in experiment [3]. To be noted: at 10 µM.
Experiment [4] deals with Ephrin type-A receptor 5 (Homo sapiens) (UniProt P54756). The note with it: at 1 µM.
Chain of Ephrin type-A receptor 5 (Homo sapiens) (P54756 whole entry): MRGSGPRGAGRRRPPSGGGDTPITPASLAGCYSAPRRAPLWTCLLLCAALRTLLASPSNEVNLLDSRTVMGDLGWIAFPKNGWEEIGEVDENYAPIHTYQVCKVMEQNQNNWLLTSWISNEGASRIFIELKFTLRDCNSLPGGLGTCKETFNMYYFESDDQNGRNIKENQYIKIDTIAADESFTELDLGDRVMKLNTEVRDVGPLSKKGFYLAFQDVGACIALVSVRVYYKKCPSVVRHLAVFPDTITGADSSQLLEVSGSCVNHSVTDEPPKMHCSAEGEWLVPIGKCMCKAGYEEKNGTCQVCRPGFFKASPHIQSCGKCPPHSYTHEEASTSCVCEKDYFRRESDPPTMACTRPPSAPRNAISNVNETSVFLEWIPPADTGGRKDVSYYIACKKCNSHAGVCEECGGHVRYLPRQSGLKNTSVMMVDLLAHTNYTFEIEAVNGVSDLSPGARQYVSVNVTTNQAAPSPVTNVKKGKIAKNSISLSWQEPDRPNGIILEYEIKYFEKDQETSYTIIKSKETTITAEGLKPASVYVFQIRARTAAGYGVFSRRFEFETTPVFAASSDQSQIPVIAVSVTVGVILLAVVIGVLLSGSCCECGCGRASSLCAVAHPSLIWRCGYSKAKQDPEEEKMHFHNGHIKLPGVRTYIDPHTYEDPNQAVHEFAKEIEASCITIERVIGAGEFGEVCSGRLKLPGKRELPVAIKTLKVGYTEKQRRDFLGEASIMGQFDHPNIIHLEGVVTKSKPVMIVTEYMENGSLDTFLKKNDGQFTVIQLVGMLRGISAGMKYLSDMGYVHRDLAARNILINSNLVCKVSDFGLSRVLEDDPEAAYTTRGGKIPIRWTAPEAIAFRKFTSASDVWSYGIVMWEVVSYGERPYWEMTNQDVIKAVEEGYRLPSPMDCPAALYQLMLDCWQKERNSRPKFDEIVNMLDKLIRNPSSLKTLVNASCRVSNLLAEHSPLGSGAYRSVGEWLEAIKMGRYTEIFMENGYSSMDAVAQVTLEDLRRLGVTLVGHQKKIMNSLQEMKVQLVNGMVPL
Experiment [5] shares this target. The note with it: at 10 µM.
Experiment [6] has as its target Ephrin type-A receptor 7 (Homo sapiens) (UniProt Q15375). To be noted: at 1 µM.
For experiment [7] the target is unchanged. The note with it: at 10 µM.
In experiment [8] the target is T2, Ephrin type-A receptor 8 (Homo sapiens) (UniProt P29322).
T2 sequence (whole entry): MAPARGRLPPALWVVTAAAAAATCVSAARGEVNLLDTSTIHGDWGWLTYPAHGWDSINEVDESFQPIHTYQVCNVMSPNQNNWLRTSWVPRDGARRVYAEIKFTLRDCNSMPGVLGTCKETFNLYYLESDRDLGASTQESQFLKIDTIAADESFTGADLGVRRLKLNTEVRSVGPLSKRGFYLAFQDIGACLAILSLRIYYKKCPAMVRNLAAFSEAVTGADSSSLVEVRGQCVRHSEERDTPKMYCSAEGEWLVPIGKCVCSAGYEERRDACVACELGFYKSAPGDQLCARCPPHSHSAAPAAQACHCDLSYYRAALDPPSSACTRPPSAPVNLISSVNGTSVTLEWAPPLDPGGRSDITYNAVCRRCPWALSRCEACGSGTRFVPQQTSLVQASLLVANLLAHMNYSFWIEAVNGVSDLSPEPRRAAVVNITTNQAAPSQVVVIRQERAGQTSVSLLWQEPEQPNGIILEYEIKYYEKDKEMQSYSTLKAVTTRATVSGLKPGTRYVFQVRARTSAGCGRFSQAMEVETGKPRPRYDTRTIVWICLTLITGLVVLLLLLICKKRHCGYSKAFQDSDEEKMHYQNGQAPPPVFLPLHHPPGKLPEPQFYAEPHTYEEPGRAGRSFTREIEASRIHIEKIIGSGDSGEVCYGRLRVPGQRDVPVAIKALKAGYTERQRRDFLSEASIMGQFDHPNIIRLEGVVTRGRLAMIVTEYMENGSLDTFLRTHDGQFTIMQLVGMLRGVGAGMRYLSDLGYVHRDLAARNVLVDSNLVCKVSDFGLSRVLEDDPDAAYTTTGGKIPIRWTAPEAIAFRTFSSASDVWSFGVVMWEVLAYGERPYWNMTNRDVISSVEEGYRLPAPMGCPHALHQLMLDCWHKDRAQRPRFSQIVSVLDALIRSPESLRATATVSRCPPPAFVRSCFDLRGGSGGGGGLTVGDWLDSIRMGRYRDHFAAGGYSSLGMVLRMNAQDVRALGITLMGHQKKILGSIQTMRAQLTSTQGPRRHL
To be noted: at 1 µM.

The target of experiment [9] is T2, Ephrin type-A receptor 8 (Homo sapiens). To be noted: at 10 µM.
Experiment [10] has as its target T3, Ephrin type-B receptor 1 (Homo sapiens) (UniProt P54762).
T3 sequence (whole entry): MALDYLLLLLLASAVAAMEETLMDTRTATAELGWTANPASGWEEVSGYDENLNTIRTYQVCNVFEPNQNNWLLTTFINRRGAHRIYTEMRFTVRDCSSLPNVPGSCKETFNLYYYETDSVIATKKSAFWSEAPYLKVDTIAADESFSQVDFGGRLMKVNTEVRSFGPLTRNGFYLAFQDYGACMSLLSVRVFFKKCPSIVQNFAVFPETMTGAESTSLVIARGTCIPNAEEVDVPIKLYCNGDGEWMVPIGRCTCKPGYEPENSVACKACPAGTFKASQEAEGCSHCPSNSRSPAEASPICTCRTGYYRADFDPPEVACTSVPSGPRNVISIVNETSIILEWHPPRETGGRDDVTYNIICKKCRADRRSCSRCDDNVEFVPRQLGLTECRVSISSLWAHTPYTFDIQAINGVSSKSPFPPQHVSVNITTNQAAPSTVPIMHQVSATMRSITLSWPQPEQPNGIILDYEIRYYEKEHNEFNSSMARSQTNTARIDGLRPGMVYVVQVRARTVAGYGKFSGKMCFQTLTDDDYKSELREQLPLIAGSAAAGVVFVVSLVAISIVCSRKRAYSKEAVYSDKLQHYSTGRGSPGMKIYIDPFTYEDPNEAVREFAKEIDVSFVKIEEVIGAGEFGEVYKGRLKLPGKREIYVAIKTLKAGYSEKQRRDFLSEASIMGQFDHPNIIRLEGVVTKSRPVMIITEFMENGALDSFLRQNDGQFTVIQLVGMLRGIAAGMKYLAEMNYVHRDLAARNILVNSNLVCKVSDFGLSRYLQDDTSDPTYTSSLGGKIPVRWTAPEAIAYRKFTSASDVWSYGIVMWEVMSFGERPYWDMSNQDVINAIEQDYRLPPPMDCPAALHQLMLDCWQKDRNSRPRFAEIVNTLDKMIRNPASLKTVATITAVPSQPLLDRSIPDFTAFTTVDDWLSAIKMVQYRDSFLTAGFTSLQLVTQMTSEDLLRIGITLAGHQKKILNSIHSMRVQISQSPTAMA
The note with it: at 1 µM.

Chain of Ephrin type-A receptor 7 (Homo sapiens) (Q15375 28-998 limits assumed): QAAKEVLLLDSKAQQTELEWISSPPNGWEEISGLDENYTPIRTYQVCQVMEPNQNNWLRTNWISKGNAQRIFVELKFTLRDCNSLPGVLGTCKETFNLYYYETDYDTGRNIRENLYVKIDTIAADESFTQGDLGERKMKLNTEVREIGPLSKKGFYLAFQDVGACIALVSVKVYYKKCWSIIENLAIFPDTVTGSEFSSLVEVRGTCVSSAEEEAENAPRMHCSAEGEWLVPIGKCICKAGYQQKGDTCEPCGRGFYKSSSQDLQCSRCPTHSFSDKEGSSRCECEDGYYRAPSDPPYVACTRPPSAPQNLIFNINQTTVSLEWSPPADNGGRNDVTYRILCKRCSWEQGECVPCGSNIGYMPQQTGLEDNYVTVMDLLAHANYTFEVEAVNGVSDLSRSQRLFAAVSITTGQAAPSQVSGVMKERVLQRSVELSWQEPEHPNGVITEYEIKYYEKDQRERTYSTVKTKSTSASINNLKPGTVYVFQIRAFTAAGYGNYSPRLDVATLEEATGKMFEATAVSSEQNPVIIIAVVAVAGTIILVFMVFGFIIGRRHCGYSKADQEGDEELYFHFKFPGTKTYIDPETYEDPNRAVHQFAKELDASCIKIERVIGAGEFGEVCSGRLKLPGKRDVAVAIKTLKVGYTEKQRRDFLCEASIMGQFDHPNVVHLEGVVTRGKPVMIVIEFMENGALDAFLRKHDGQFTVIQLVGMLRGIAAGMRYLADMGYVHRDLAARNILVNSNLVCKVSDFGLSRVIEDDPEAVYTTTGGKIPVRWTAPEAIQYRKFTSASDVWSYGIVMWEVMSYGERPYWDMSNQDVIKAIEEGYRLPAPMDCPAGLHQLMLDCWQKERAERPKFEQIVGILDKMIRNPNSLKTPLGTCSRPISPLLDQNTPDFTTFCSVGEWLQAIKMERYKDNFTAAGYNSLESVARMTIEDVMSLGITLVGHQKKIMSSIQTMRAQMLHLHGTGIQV

Regarding `Nc1ncnc2c1c(-c1ccc(Oc3ccccc3)cc1)cn2C1CCCC1`, the residual activity in [1] stood at 48%; in [2], 112%; in [3], 79%; in experiment [4], 83%; in experiment [5], 38%; in [6] it was 94%. Besides, the residual activity amounted to 66% in experiment [7], 84% in [8], 27% in experiment [9] and 90% in [10].

The residual activity is the signal under treatment as a percentage of the control signal.

These data come from ChEMBL document CHEMBL2218924, “A broad activity screen in support of a chemogenomic map for kinase signalling research and drug discovery” (Biochem J, 2013).
